High-throughput results (PubChem)
Rows were chosen to be rich in hits. Some 5.7% of all compounds tested hit in one or more screens of this group.
A549 tox: A549 cytotoxicity, counter-screen for Nrf2 inhibitors; Potency, µM (titrated, usually from 46 µM), usual class: inhibitors; A549 ARE-Fluc cells, CellTiter-Fluor viability, 18-24 h; 390,000 compounds, 0.16% hits; AID 504648
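A549 ARE-Fluc cells in 5% FBS OPTI-MEM, 5000 cells/well, rested 2 h then exposed to compounds in concentration-response for 18-24 h at 37 °C. Viability by CellTiter-Fluor fluorescence (Ex 405/Em 525) after 30 min; luciferase luminescence (BugLite, 15 min, RT) read afterwards.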
Giardia killer: kills Giardia lamblia | Giardia lamblia trophozoite viability | activity change, % at 7.66 µM, hits read low | 340,000 compounds, 0.15% hits; in the data active = activity change below about -80%; inconclusive = between about -30% and that limit;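 note: parasites exposed to compound for two days anaerobically before the ATP read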
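Each well holds 100 Giardia trophozoites and compound. After two days (48 hrs) at 37 deg C in anaerobic conditions, ATP is quantified by luminescence.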
PI4K2A block: PI4K2A (human) kinase inhibition. purified PI4K2A, ADP-Glo luminescence, 1 h; stronger effect = lower value. activity change, negative = inhibition, % at 76.9 µM. 420,000 compounds, 0.13% hits. AID 1346378. Q9BTU6; in the data active = activity change below about -50%; inconclusive = mostly about -30% to -49%
Target sequence (Q9BTU6 whole entry, looked up): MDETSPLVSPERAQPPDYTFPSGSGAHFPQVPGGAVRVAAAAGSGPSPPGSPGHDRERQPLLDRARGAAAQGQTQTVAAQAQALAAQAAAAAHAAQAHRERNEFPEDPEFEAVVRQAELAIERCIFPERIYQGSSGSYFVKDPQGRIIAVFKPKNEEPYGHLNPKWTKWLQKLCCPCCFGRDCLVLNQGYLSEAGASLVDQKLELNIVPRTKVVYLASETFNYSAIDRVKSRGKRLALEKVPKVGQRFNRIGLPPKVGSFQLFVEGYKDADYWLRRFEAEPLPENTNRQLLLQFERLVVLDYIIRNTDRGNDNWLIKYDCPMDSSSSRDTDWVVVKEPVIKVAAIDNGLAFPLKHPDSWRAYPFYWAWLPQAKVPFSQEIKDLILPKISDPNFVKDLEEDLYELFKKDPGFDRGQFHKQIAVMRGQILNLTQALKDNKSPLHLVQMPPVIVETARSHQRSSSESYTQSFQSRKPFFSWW
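PI4K2A activity was measured by ADP-Glo luminescence: enzyme (4 ug/mL stock) and phosphatidylinositol (1.2 mM stock) in Tris pH 7.5/MgCl2/EGTA/Triton X-100 buffer were reacted with ATP (300 microM stock) for one hour at ambient temperature.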
Nrf2 inh: inhibitors of Nrf2 signaling | A549 ARE-Fluc reporter, luciferase luminescence, 18-24 h | Potency, µM (series often up to 46 µM), most hits filed as inhibitors | 360,000 compounds, 2.1% hits | AID 504444; note: nearly all actives have a fitted effect of over 60% in size
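Quantitative HTS in A549 cells stably bearing an antioxidant response element-firefly luciferase construct. Inhibition of Nrf2-driven transcription was scored by luminescence after 18-24 h of compound exposure at 37 °C.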
KB-3-1 cytotox: kills parental KB-3-1 adenocarcinoma cells. Potency, µM (series often up to 46.1 µM), actives largely listed as cytotoxic. 400,000 compounds, 1.4% hits. KB-3-1 viability, CellTiter-Glo ATP luminescence, 72 h; note: nearly all actives have a fitted effect of over 60% in size
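Parental KB-3-1 adenocarcinoma cells in phenol-red-free DMEM with 10% FBS were pin-treated with compounds at several concentrations, incubated 72 h at 37 °C, and viability read by CellTiter-Glo luminescence; concentration-effect curves were fitted after normalization.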
KB-V1 cytotox: kills drug-selected multidrug resistant KB-V1 cells. AID 1347076. KB-V1 MDR cells viability, CellTiter-Glo, 72 h. Potency, µM (doses to about 46.1 µM), hits mostly cytotoxic. 400,000 compounds, 3.4% hits; note: nearly all actives have a fitted effect of over 60% in size
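In this primary screen, KB-V1 cells overexpressing P-gp are incubated with library compounds (lowest to highest concentration) for 72 h at 37 degrees C before a luminescent ATP viability read.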
Each line names hits and unclear results; the compound was inactive in the other large screens. Unless noted, calls come from the whole dose curve; as a rule, active = well fitted curve in the direction sought with a large enough effect; inconclusive = small, poorly fitted or top-dose-only effect, or another doubt; inactive = no such curve, though single readings can be large; an effect the other way counts as inactive or inconclusive.

CCCC(=O)N1CCC[C@]2(CC[C@@H](CCC(C)=O)O2)C1	none (no result: A549 tox, Giardia killer, Nrf2 inh, KB-3-1 cytotox, KB-V1 cytotox)
Cc1ccc(COC(=O)c2nn(C)c(=O)c3ccccc23)cc1	Nrf2 inh 23µM, KB-3-1 cytotox inconclusive, KB-V1 cytotox inconclusive
CCc1cc(C(=O)N2CCCC(C(=O)c3cccc4ccccc34)C2)n(C)n1 (stereo not drawn)	Nrf2 inh inconclusive, KB-3-1 cytotox 20.6µM, KB-V1 cytotox 5.17µM
O=C(C1CCCCC1)N1CCCC(c2nc(-c3ccc(F)cc3)no2)C1 (stereo not drawn)	A549 tox inconclusive, Nrf2 inh inconclusive, KB-V1 cytotox 20.6µM
Cc1ccc(Nc2nc(NCc3ccco3)nc3nccnc23)cc1	KB-3-1 cytotox inconclusive (no result: PI4K2A block)
O=C(Cc1ccccc1)NCC(=O)OCC(=O)c1ccc2ccccc2c1	none (no result: PI4K2A block)
C#C[C@]1(OC(C)=O)CCC2C3CCC4=CC(=O)CC[C@@H]4C3CC[C@@]21C (stereo partly drawn)	KB-3-1 cytotox inconclusive, KB-V1 cytotox 9.2µM
Cc1nc2c(c3c1[nH]c1ccccc13)C(O)CC(C)(C)C2 (stereo not drawn)	Nrf2 inh inconclusive, KB-3-1 cytotox inconclusive, KB-V1 cytotox 16µM
CCOC(=O)C1(S(=O)(=O)c2ccccc2)CCN(Cc2ccc(Cl)cc2)CC1	KB-3-1 cytotox inconclusive, KB-V1 cytotox 10.3µM
O=C(c1cc(-c2ccncc2)nc2ccccc12)N1CCN(c2ccccn2)CC1	A549 tox inconclusive, KB-3-1 cytotox 13µM, KB-V1 cytotox inconclusive
FC(F)Oc1ccc(NC(=S)NCc2ccccc2)cc1Cl	A549 tox inconclusive, Nrf2 inh 23µM, KB-3-1 cytotox inconclusive, KB-V1 cytotox inconclusive
COC(=O)[C@]12C[C@H](CC(=O)NCc3cccs3)C(=O)N(Cc3ccco3)C1=C[C@H](C(C)C)O[C@@H]2C1CC1	none (no result: A549 tox, Giardia killer, Nrf2 inh, KB-3-1 cytotox, KB-V1 cytotox)
Cc1cccc(OCc2cc(=O)n3c(-c4ccccc4)csc3n2)c1C	none (no result: Giardia killer)
O=c1[nH]c(=O)n(C(c2ccccc2)(c2ccccc2)c2ccccc2)cc1N(CCO)CCO	KB-3-1 cytotox inconclusive, KB-V1 cytotox 16.4µM
Cc1ccc(C(=O)Nc2nc(C)c(C(=O)Nc3ccc4c(c3)CCC4)s2)cc1	Nrf2 inh inconclusive, KB-3-1 cytotox 20.6µM, KB-V1 cytotox 2.91µM
Cc1ccc(NC(=O)CSc2nnc(-c3cc(-c4ccc(Cl)cc4)n[nH]3)n2N)cc1	none (no result: A549 tox, Giardia killer, Nrf2 inh, KB-3-1 cytotox, KB-V1 cytotox)
CCC(C)N(C(=O)Cn1nc(Cc2ccncc2)c2ccccc2c1=O)C(C)CC (stereo not drawn)	none (no result: A549 tox, Giardia killer, Nrf2 inh, KB-3-1 cytotox, KB-V1 cytotox)
CC(C)Oc1cccc(-c2csc(N3CCC(C(N)=O)CC3)n2)c1	none (no result: A549 tox, Giardia killer, Nrf2 inh, KB-3-1 cytotox, KB-V1 cytotox)
CCC(C)(C)n1nnnc1C(C(C)C)N(CCN1CCOCC1)Cc1cc2cccc(C)c2[nH]c1=O (stereo not drawn)	KB-V1 cytotox 15µM
C[C@H]1C2CC(OC(=O)Nc3ccc(C#N)cc3)C(C2)[C@H]2CCCCN21 (stereo partly drawn)	none (no result: A549 tox, Giardia killer, Nrf2 inh, KB-3-1 cytotox, KB-V1 cytotox)
O=C(NC1CCCCC1)c1c(O)nc2sccn2c1=O	Nrf2 inh inconclusive, KB-3-1 cytotox inconclusive, KB-V1 cytotox inconclusive
Cc1sc2ccccc2[n+]1CC(=O)c1ccc(F)cc1	none (no result: A549 tox, Giardia killer, PI4K2A block, Nrf2 inh)
S=C(Nc1ccc(Cl)cc1)c1nc2ccccc2s1	none (no result: Nrf2 inh)
CN(C)c1ccc(-c2ccnc3c2CC(C)(C(=O)NCc2cccs2)O3)cc1 (stereo not drawn)	KB-3-1 cytotox inconclusive (no result: A549 tox, Giardia killer, Nrf2 inh)
O=C1CC(c2nc3ccccc3n2CCCCOc2ccccc2)CN1c1ccccc1Cl (stereo not drawn)	Nrf2 inh inconclusive, KB-3-1 cytotox inconclusive (no result: Giardia killer)
O=S(=O)(NCCc1cn2ccccc2n1)c1ccc(-c2ccccc2)cc1	Nrf2 inh 21µM
COc1ccc(NC(=O)N2c3ccccc3CC2C)cc1OC (stereo not drawn)	KB-V1 cytotox inconclusive
COc1ccc2c(c1)Cc1sc(NC(=O)c3ccc(Cl)cc3)nc1-2	Nrf2 inh inconclusive (no result: Giardia killer, KB-3-1 cytotox, KB-V1 cytotox)
COc1ccc(/C=N/NC(=S)Nc2ccccc2[N+](=O)[O-])cc1O	KB-3-1 cytotox inconclusive, KB-V1 cytotox 12µM
CCN(CC)CCOC(=O)c1ccc(N/C=C(/C#N)c2nc(-c3cc4ccccc4oc3=O)cs2)cc1	Giardia killer -89
COc1ccccc1NC(=O)O[C@@H]1CC[C@@]23CCCN2C(=O)CCC[C@H]3C1	none (no result: A549 tox, Giardia killer, Nrf2 inh, KB-3-1 cytotox, KB-V1 cytotox)
Cc1nc(-c2ccccn2)sc1C(=O)Nc1ccc(F)cc1F	KB-V1 cytotox 10µM
C=CCn1c(SCC(=O)c2cccs2)nc2sc(C)cc2c1=O	KB-V1 cytotox 7.3µM
O=C(N/N=C/c1ccccc1)c1c(O)c2ccccc2[nH]c1=O	Nrf2 inh inconclusive, KB-3-1 cytotox 23.1µM, KB-V1 cytotox inconclusive
COc1ccc(C2=NN(C(=O)CSc3nc4ccccc4s3)C(c3ccc(F)cc3)C2)cc1 (stereo not drawn)	KB-3-1 cytotox inconclusive, KB-V1 cytotox 11.6µM
CC(C)(C)C(=O)N1CCN(c2ccc(NC(=O)c3ccc([N+](=O)[O-])o3)cc2)CC1	Giardia killer -81, Nrf2 inh inconclusive, KB-3-1 cytotox inconclusive, KB-V1 cytotox inconclusive
O=C(NN=Cc1c(O)ccc2ccccc12)c1ccc2c(c1)OCO2	A549 tox inconclusive, Nrf2 inh 16.4µM, KB-3-1 cytotox inconclusive, KB-V1 cytotox inconclusive
COc1cccc(NC(=O)c2ccc3c(c2)CCN3S(C)(=O)=O)c1	none
COC(=O)[C@@]1(Cc2ccc(OC)cc2)[C@H]2c3cc(C(=O)N4CCCC4)n(Cc4ccc(C)c(F)c4F)c3C[C@H]2CN1C(=O)c1ccccc1	KB-3-1 cytotox inconclusive, KB-V1 cytotox 7.3µM (no result: A549 tox, Giardia killer, Nrf2 inh)
O=[N+]([O-])c1cc(/C=N/NC(=S)Nc2ccccc2Cl)ccc1Cl	KB-3-1 cytotox 18µM, KB-V1 cytotox inconclusive
CN(NC(=O)c1ccc(Cl)cc1)c1nc(-c2ccccc2)nnc1C(F)(F)F	Nrf2 inh 23µM, KB-3-1 cytotox inconclusive, KB-V1 cytotox 15µM
COc1ccc(C(C)NC(=O)c2ccc([N+](=O)[O-])cc2)cc1OC (stereo not drawn)	Nrf2 inh inconclusive, KB-V1 cytotox 21µM
Clc1ccc(Nc2nnc(Cc3ccncc3)c3ccccc23)cc1	none (no result: A549 tox, Giardia killer, Nrf2 inh, KB-3-1 cytotox, KB-V1 cytotox)
